Assay outcomes: PubChem, National Center for Advancing Translational Sciences (NCATS)
mIDH1 inhibitor: qHTS for Inhibitors of mutant isocitrate dehydrogenase 1 (IDH1): qHTS. Isocitrate dehydrogenase [NADP] cytoplasmic (Homo sapiens), O75874. IDH1-R132H enzyme, NADPH consumption, diaphorase/resazurin fluorescence. Potency, µM (titrated, usually from 76.6 µM), inactives show at the top dose activity change, negative = inhibition, actives largely listed as inhibitors. 390,000 tested, 0.093% active. AID 602179, 2012; also: nearly all actives have a fitted effect of over 65% in size
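IDH1-R132H (0.5 ug/mL) preincubated 30 min with compound, then NADPH (0.016 mM) and alpha-KG (2 mM) added; 80 min at RT, pH 7.5. Remaining NADPH coupled via diaphorase/resazurin to fluorescence (540/590 nm); concentration-response curves normalized to no-enzyme control.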
TrxR1 substrate: qHTS Assay for Substrates of Mammalian Selenoprotein Thioredoxin Reductase 1 (TrxR1): qHTS; Thioredoxin reductase 1, cytoplasmic (Rattus norvegicus), O89049; purified TrxR1 substrate turnover, NADPH consumption readout; Potency, µM (top dose mostly 114 µM), for inactives: at the top dose activity change, negative = substrate turnover; 390,000 tested, 0.01% active; AID 588456, 2011; also: nearly all actives have a fitted effect of over 50% in size
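Rat TrxR1, dispensed at 90 nM, was prereduced with 400 uM NADPH (final) for 5 min at ~22 deg C, then incubated with compound 15 min before 400 uM selenite. A first-read NADPH fluorescence drop versus no-compound background flagged substrates.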
PLK1 PBD block: qHTS for Inhibitors of PLK1-PDB (polo-like kinase 1 - polo-box domain): Primary Screen | Plk1 PBD binding of FITC phosphopeptide, fluorescence polarization | Serine/threonine-protein kinase PLK1 (Homo sapiens), P53350 | Potency, µM, inactives show max response, negative = inhibition, actives largely listed as inhibitors | 360,000 tested, 2.8% active; also: series mostly up to about 57 µM; nearly all actives have a fitted effect of over 65% in size
Target sequence (P53350 whole entry, looked up, the tested form may be a part): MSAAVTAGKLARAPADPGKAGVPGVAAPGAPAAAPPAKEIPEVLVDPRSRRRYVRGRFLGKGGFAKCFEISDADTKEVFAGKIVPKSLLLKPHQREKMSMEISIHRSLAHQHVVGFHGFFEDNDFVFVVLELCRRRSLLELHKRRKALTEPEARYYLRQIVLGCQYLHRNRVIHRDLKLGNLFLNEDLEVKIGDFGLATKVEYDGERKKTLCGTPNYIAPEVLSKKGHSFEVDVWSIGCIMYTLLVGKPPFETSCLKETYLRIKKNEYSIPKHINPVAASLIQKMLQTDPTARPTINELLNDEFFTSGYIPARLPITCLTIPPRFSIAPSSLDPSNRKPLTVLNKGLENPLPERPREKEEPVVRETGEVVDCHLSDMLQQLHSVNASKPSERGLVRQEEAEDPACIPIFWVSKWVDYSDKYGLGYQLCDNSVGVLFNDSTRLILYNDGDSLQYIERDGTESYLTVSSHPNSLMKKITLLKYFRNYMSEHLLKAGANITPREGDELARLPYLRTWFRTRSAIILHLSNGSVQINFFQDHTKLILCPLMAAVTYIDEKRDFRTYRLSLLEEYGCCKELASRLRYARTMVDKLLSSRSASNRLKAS
TrxR1 inh: qHTS Assay for Inhibitors of Mammalian Selenoprotein Thioredoxin Reductase 1 (TrxR1): qHTS | recombinant rTrxR1, NADPH fluorescence consumption, selenite substrate | Potency, µM (highest dose often 114 µM), without a hit: at the top dose activity change, negative = inhibition, usual class: inhibitors | 390,000 tested, 1% active | AID 588453, 2011; also: nearly all actives have a fitted effect of over 65% in size
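Rat TrxR1 (90 nM in the dispensed reagent) was pre-reduced with 400 uM NADPH for 5 min at room temperature, then incubated with compound for 15 min. After 400 uM selenite was added, NADPH fluorescence (Ex 340/Em 450 nm) was followed for 8 min.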
VDR inh: Inhibitors of the vitamin D receptor (VDR): qHTS. Vitamin D3 receptor (Homo sapiens), P11473. AID 504847, 2011. Potency, µM, for the others: max response, negative = inhibition, actives largely listed as inhibitors. VDR-SRC2-3 peptide fluorescence polarization, 2 h. 400,000 tested, 0.93% active
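Fluorescence polarization assay measuring small-molecule disruption of VDR binding to the coregulator peptide SRC2-3. Compounds were pin-transferred (23 nl) into the reagent mix and incubated 2 h at room temperature before reading.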
Sfp PPTase inh: qHTS Assay for Inhibitors of Bacillus subtilis Sfp phosphopantetheinyl transferase (PPTase) | 310,000 tested, 3.5% active | Biochemical Sfp PPTase activity, qHTS | Potency, µM, for inactives: largest response in the series, negative = inhibition, usual class: inhibitors | 4'-phosphopantetheinyl transferase ffp (Bacillus subtilis), Q9F4F7;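 also: the enzyme is Sfp with the accession as filed and its product quenches rhodamine fluorescence; 0% = enzyme reaction without inhibitor and -100% = no enzyme wells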
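After 15 min at room temperature with compound, 15 nM Sfp received 5 uM rhodamine-CoA plus 12.5 uM BHQ-2-ybbR (50 mM Hepes pH 7.6, 10 mM MgCl2). Rate came from the fluorescence difference over 30 min, ex 525/em 598 nm.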
Starred values were filed as active, the others as inactive; [ ] = dose if it differs, or a comment. In the library only some 5.2% were active in any assay of this set; here they are far more common. Calls follow the shape of the dose curve; as a rule, active = well fitted curve in the direction sought with a large enough effect; inconclusive = small, poorly fitted or top-dose-only effect, or another doubt; inactive = no such curve, though single readings can be large; an effect the other way counts as inactive or inconclusive. Unless noted, % is scaled to controls: 0 for no effect and ±100 for the full control effect; potency is read from the fitted curve at half-maximal effect.

For CC(O)(c1ccc(F)c(F)c1)c1nc(-c2cc3ccccc3o2)cs1 (configuration not stated) the results were PLK1 PBD block 10%.
`COc1ccc(-c2cc(C(=O)Nc3ccc(Cl)cc3Cl)c3ccccc3n2)cc1OC` gave mIDH1 inhibitor 1%, TrxR1 substrate 22%, PLK1 PBD block -4%, TrxR1 inh -15%, VDR inh -10% and Sfp PPTase inh 35µM*.
For CCCCCc1ccc(OCCOCCn2c[n+](C)c3ccccc32)c(CCCCC)c1 the results were mIDH1 inhibitor 6%, TrxR1 substrate 2%, PLK1 PBD block -9%, TrxR1 inh 1%, VDR inh -4% and Sfp PPTase inh 50µM*.
Screening COc1ccc(-n2nc(C(=O)NCC(=O)Nc3cccc(Cl)c3)c3ccccc3c2=O)cc1OC returned mIDH1 inhibitor -1%, TrxR1 substrate -3%[57.1 µM], PLK1 PBD block -6%, TrxR1 inh 3%[57.1 µM], VDR inh 2% and Sfp PPTase inh 56µM*.
O=C(CN1C(=O)S/C(=C/c2ccncc2)C1=O)Nc1ccccc1 was read as mIDH1 inhibitor -2%, TrxR1 substrate -10%, PLK1 PBD block -8%, TrxR1 inh -11%, VDR inh -4% and Sfp PPTase inh 1%.
For Cc1ccc(NC(=O)Cn2cc(C(=O)C3CCCCC3)c3ccccc32)c(C)c1 the results were mIDH1 inhibitor 15%, TrxR1 substrate 4%, TrxR1 inh 32% and VDR inh 15%.
Screening COC(=O)Cn1c(=NC(=O)CCS(=O)(=O)c2ccccc2)sc2c(OC)ccc(OC)c21 returned mIDH1 inhibitor -3%, TrxR1 substrate -2%, PLK1 PBD block -4%, TrxR1 inh 28µM*, VDR inh -2% and Sfp PPTase inh 2%.
Screening CN(C(=S)NC(=O)CCCOc1ccc(Cl)cc1Cl)c1ccccc1 returned mIDH1 inhibitor 3%, TrxR1 substrate -8%, PLK1 PBD block inconclusive, TrxR1 inh -4%, VDR inh -16% and Sfp PPTase inh 50µM*.
`CCNC(=O)C1(C)CCCN(C(=O)Cc2ccc(OC)c(OC)c2)C1` (configuration not stated) gave PLK1 PBD block 8%.
`CCOC(=O)C1=C(C)NC(SCC(N)=O)=C(C#N)C1c1ccccc1` (configuration not stated) gave mIDH1 inhibitor 1%, TrxR1 substrate 6%, PLK1 PBD block -7%, TrxR1 inh -10%, VDR inh -3% and Sfp PPTase inh 14%.
For CCOC(=O)c1sc(S(C)=O)c2c1CCc1conc1-2 (configuration not stated) the results were mIDH1 inhibitor 17%, TrxR1 substrate 1%, PLK1 PBD block -15%, TrxR1 inh 32µM*, VDR inh -10% and Sfp PPTase inh 40µM*.
Screening CCNc1nc(NCC)n2c(SC(C(=O)Nc3cc(C)ccc3OC)c3ccccc3)nnc2n1 (configuration not stated) returned mIDH1 inhibitor 2%, TrxR1 substrate -12%, PLK1 PBD block -18%, TrxR1 inh -2%, VDR inh -9% and Sfp PPTase inh 50µM*.
For CN(CC(=O)Nc1cccc(F)c1)C(=O)c1cc(-c2ccco2)nc2ccccc12 the results were mIDH1 inhibitor 4%, TrxR1 substrate 276%, PLK1 PBD block 34µM*, TrxR1 inh inconclusive and VDR inh inconclusive.
For O=[N+]([O-])c1cc(/C=N/Nc2nc(N3CCCCC3)nc(N3CCCCC3)n2)ccc1O the results were mIDH1 inhibitor 1%, TrxR1 substrate 8%[57.1 µM], PLK1 PBD block -10%, TrxR1 inh 14%[57.1 µM], VDR inh -8% and Sfp PPTase inh 5%.
For c1ccc2c(c1)CCCN2 the results were TrxR1 substrate 7% and TrxR1 inh 12%.
Screening N#Cc1c(N)oc(-c2ccco2)c1-c1ccco1 returned mIDH1 inhibitor 2%, TrxR1 substrate -1%, PLK1 PBD block -14%, TrxR1 inh inconclusive, VDR inh -8% and Sfp PPTase inh 32µM*.
C/C=C1\COC(C(=O)NCc2ccncc2)(C(F)(F)F)C=C1C=C1CCCCC1 (configuration not stated) was read as mIDH1 inhibitor 13%, TrxR1 substrate -3%, PLK1 PBD block -22%, TrxR1 inh 18µM*, VDR inh inconclusive and Sfp PPTase inh inconclusive.
COc1ccc(C(CNC(=O)C(CCSC)NC(=O)c2ccccc2Cl)N2CCCCC2)cc1 (configuration not stated) was read as mIDH1 inhibitor 6%, TrxR1 substrate -5%, PLK1 PBD block 0%, TrxR1 inh -7% and VDR inh -12%.
Screening CCOC(=O)c1nn(-c2ccc(C)c(C)c2)c(=O)c2c(N)scc12 returned mIDH1 inhibitor 7%, TrxR1 substrate -14%, PLK1 PBD block 17µM*, TrxR1 inh -3%, VDR inh 8% and Sfp PPTase inh 8.9µM*.
`Cc1ccc(-c2cc(NC(=O)C(C)Oc3ccccc3F)on2)cc1` (configuration not stated) gave mIDH1 inhibitor 17%, TrxR1 substrate -4%, TrxR1 inh 20% and VDR inh 41%.
CN(C)c1nc(NCc2ccccc2)nc(N/N=C/c2cccc(Br)c2)n1 was read as mIDH1 inhibitor 0%, TrxR1 substrate 0%[57.1 µM], PLK1 PBD block 12µM*, TrxR1 inh 27%[57.1 µM], VDR inh inconclusive and Sfp PPTase inh -4%.
For CCC1CCCCN1C(=O)Cn1c(=O)cc(C(F)(F)F)c2c(C)nn(C)c21 (configuration not stated) the results were mIDH1 inhibitor -7%, TrxR1 substrate 14%[57.1 µM], TrxR1 inh 4%[57.1 µM] and VDR inh -2%.
CCOc1cccc(NC(=O)CSc2sc3c(O)cc(=O)[nH]c3c2C#N)c1 was read as mIDH1 inhibitor 6%, TrxR1 substrate -12%, PLK1 PBD block -25%, TrxR1 inh -6%, VDR inh -16% and Sfp PPTase inh 35µM*.
Cc1ccc2cc(CN(Cc3ccco3)C(=O)c3cccs3)c(=O)[nH]c2c1 was read as mIDH1 inhibitor 6%, TrxR1 substrate 16%[57.1 µM], PLK1 PBD block -8%, TrxR1 inh -26%[57.1 µM], VDR inh -20% and Sfp PPTase inh 25µM*.
